PubChem BioAssay AID1159580 (chemical genetic matrix, 2015)
“And” between values parts separate entries of the source, which are not always exact repeats. Equal entries are not always repeated. The campaign covered roughly 5,500 compounds. About 2,000 (36%) were called active. Roughly 18% stayed inconclusive and do not appear here. No stated cut-off is given here; in the data, active means normalized growth mostly below about 0.91 (no sharp cut-off); inconclusive means no clear call, values can overlap the other calls; inactive means mostly above about 0.92. Some of the results follow.

Experiment: chemical genetic growth profiling, strain panel (AID 1159580);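 further: tested at 20 µM; growth read once vehicle control cultures reached saturation at 30 °C; 1 = growth at the plate median or of vehicle wells; lower values mean less growth of the strain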
Conditions: S. cerevisiae deletion strains, growth OD

Measured: normalized growth

NCC(O)c1ccc(O)cc1 (stereo not given)
inactive: locus YAL013W, strain DEP1, active compounds read low 0.996 and 1.01 | locus YAL021C, strain ccr4, active compounds read low 1.01 | locus YAL026C, strain drs2, active compounds read low 1.01 | locus YAL030W, strain snc1, active compounds read low 0.997 | locus YAL040C, strain CLN3, active compounds read low 1 | locus YBL061C, strain skt5, active compounds read low 1.01 | locus YBR009C, strain hhf1, active compounds read low 0.995 | locus YBR021W, strain FUR4, active compounds read low 0.987 | locus YBR023C, strain chs3, active compounds read low 0.998 | locus YBR171W, strain sec66, active compounds read low 0.995 | locus YBR229C, strain ROT2, active compounds read low 0.977 | locus YBR231C, strain swc5, active compounds read low 1.02 | locus YBR279W, strain paf1, active compounds read low 1.02 | locus YCL011C, strain gbp2, active compounds read low 1.03 | locus YCL016C, strain dcc1, active compounds read low 1.03 | locus YCL029C, strain bik1, active compounds read low 0.966 | locus YCL061C, strain MRC1 (second series), active compounds read low 1.01 | locus YCL069W, strain vba3, active compounds read low 1 | locus YCR088W, strain abp1, active compounds read low 0.993 | locus YDL005C, strain med2, active compounds read low 0.998 | locus YDL035C, strain GPR1, active compounds read low 1.01 | locus YDL040C, strain nat1, active compounds read low 0.999 | locus YDL074C, strain BRE1, active compounds read low 1 | locus YDL101C, strain DUN1, active compounds read low 0.987 | locus YDL134C, strain PPH21, active compounds read low 0.996 | locus YDL185W, strain tfp1, active compounds read low 0.977 | locus YDL192W, strain arf1, active compounds read low 0.984 | locus YDR001C, strain nth1, active compounds read low 1.01 | locus YDR069C, strain doa4, active compounds read low 0.996 | locus YDR101C, strain arx1, active compounds read low 0.987 | locus YDR137W, strain rgp1, active compounds read low 1.02 | locus YDR150W, strain NUM1, active compounds read low 1.01 and 1 | locus YDR159W, strain sac3, active compounds read low 0.963 | locus YDR162C, strain NBP2, active compounds read low 0.999 | locus YDR195W, strain ref2 0.947 | locus YDR297W, strain sur2, active compounds read low 1.02 | locus YDR318W, strain mcm21, active compounds read low 0.963 | locus YDR334W, strain swr1, active compounds read low 1 | locus YDR335W, strain msn5, active compounds read low 1.01 | locus YDR363W, strain ESC2, active compounds read low 1 | locus YDR388W, active compounds read low 0.97 | locus YDR392W, strain spt3, active compounds read low 0.995 | locus YDR502C, strain sam2, active compounds read low 0.988 | locus YEL003W, strain gim4, active compounds read low 1.01 | locus YEL037C, strain rad23, active compounds read low 1.01 | locus YEL061C, strain CIN8 (second series), active compounds read low 0.999 | locus YEL061C, strain CIN8, active compounds read low 1 | locus YER002W, strain NOP16, active compounds read low 1 | locus YER015W, strain faa2, active compounds read low 1.01 | locus YER016W, strain bim1, active compounds read low 0.999 | locus YER110C, active compounds read low 0.976 | locus YER111C, strain swi4, active compounds read low 1.01 | locus YER155C, strain BEM2 (second series), active compounds read low 0.977 | locus YER155C, strain BEM2, active compounds read low 0.99 | locus YER167W, strain BCK2, active compounds read low 0.992 | locus YFR010W, strain ubp6, active compounds read low 0.998 | locus YGL078C, strain dbp3, active compounds read low 0.988 | locus YGL086W, strain mad1, active compounds read low 0.993 | locus YGL167C, strain pmr1, active compounds read low 0.997 | locus YGL173C, strain kem1, active compounds read low 1.01 | locus YGL227W, strain vid30, active compounds read low 0.995 | locus YGL240W, strain doc1, active compounds read low 0.985 | locus YGL248W, strain PDE1, active compounds read low 0.989 | locus YGL253W, strain hxk2, active compounds read low 1.03 | locus YGR078C, strain PAC10, active compounds read low 0.989 and 1.03 | locus YGR135W, strain pre9, active compounds read low 0.984 | locus YGR229C, strain SMI1, active compounds read low 1 and 1.01 | locus YGR252W, strain gcn5, active compounds read low 1.03 | locus YHR013C, strain ard1, active compounds read low 0.978 | locus YHR027C, strain rpn1, active compounds read low 1.01 | locus YHR030C, strain SLT2, active compounds read low 0.983 and 0.979 | locus YHR079C, strain IRE1 (second series), active compounds read low 0.975 | locus YHR079C, strain IRE1, active compounds read low 0.982 | locus YHR094C, strain hxt1, active compounds read low 0.986 | locus YHR129C, strain ARP1, active compounds read low 0.994 | locus YHR142W, strain chs7, active compounds read low 1.02 | locus YHR200W, strain rpn10, active compounds read low 0.98 | locus YIL066C, strain RNR3, active compounds read low 0.998 | locus YIL073C, strain SPO22, active compounds read low 0.986 | locus YIL125W, strain kgd1, active compounds read low 0.982 | locus YIR030C, strain dcg1, active compounds read low 0.983 | locus YJL092W, strain hpr5, active compounds read low 1.01 | locus YJL095W, strain BCK1 (second series), active compounds read low 1.01 | locus YJL095W, strain BCK1, active compounds read low 0.962 and 1 | locus YJL115W, strain asf1, active compounds read low 1.01 | locus YJL129C, strain trk1, active compounds read low 1.01 | locus YJL134W, strain LCB3, active compounds read low 0.995 | locus YJL154C, strain vps35, active compounds read low 0.99 | locus YJL164C, strain tpk1, active compounds read low 0.994 | locus YJL166W, strain qcr8, active compounds read low 0.999 | locus YJL168C, strain set2, active compounds read low 0.976 | locus YJL187C, strain SWE1 (second series), active compounds read low 0.988 | locus YJR043C, strain POL32, active compounds read low 0.994 | locus YJR066W, strain TOR1, active compounds read low 0.919 | locus YJR075W, strain HOC1, active compounds read low 0.993
